Compound activity as filed in PubChem.
The list is not random: actives were taken first. Their share in the collection is about 2.3%.
CHT allo act: allosterically activates the human high affinity choline transporter; B-score at 10 µM; CHT-expressing cells, membrane potential dye, choline EC20; hits give high values; LV-AA mutant CHT in HEK293 cells; 0.49% of 310,000 active; Q9GZV3;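 active = initial fluorescence not abnormally high and integrated response B-score, plate-corrected, over 3 SD above library mean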
CHT block: human CHT choline transport inhibition; Q9GZV3; CHT-expressing cells, membrane potential dye, choline response; hits give low values; B-score at 10 µM; 0.86% of 310,000 active;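 active = B-score over 3 SD under the library average, and starting fluorescence ratio not unusually high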;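 note: choline stimulus applied at its EC90 after an EC20 pre-addition; B-score computed on integrated fluorescence ratio after choline addition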
ANO1 block: inhibitors of mouse TMEM16A calcium-activated chloride channel | Q8BHY3 | HEK293 TMEM16A/YFP iodide influx fluorescence, ionomycin | normalized B-score (activity score, 25-100; higher = stronger inhibition) at 10 µM | 1.2% of 310,000 active | AID 588511;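 active = ratio plate-corrected score three or more library SD toward inhibition, starting fluorescence score within five deviations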;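 note: score derived from kinetic fluorescence span divided by baseline fluorescence per well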
Target sequence (Q8BHY3 whole entry, looked up): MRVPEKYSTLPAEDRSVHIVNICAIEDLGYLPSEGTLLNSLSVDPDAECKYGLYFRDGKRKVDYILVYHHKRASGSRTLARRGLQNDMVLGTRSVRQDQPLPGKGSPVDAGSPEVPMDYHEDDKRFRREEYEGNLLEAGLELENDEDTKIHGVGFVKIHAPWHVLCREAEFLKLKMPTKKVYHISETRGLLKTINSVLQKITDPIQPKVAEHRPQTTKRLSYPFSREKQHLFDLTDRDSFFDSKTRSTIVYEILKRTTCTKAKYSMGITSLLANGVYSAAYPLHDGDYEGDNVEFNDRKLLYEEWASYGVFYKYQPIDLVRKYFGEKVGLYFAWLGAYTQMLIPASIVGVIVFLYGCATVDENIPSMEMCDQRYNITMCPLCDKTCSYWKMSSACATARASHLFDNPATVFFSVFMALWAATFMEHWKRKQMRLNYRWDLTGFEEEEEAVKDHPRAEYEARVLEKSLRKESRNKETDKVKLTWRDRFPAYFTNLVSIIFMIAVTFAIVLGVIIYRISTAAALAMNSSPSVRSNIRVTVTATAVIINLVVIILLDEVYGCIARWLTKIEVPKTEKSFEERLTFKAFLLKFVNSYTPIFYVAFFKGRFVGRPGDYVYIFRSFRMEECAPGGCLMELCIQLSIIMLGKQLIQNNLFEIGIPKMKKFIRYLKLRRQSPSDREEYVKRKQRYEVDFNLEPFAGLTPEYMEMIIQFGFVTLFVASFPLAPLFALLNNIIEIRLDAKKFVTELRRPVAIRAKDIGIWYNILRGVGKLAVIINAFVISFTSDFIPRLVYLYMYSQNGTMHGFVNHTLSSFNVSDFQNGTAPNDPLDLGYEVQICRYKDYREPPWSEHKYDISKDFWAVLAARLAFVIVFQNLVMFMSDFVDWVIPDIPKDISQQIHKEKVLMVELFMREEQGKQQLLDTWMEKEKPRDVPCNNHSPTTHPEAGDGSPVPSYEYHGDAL
ANO1 activ: activators or potentiators of mouse TMEM16A chloride channel. AID 623877. HEK293 TMEM16A/YFP-H148Q/I152L, iodide quench fluorescence; hits give low values. 0.3% of 340,000 active. B-score at 10 µM;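 active = fluorescence-ratio B-score plate-corrected deviation score at least 3 library SD below zero, with starting fluorescence score within 5 deviations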;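 note: channel opened by trigger with iodide after compound preincubation; score built on the fluorescence ratio of max minus min over baseline; more negative score means more quench and so TMEM16A activation or potentiation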
CHT activ conf: confirmation of human choline transporter (CHT) activators | 91% of 2,500 active | CHT-expressing cells, membrane potential dye fluorescence (FDSS); % of choline EC20–EC90 response window; HEK293 expressing CHT LV-AA mutant; choline added at its EC20 | activation, % at 10 µM | shares compounds with CHT allo act;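 active = primary screen active, with duplicate mean activation above negative control mean plus 3 SD, cut at about 11% in these data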
HEK293 MP dye: CHT activator counter-screen hit in parental HEK293 cells | shares compounds with CHT allo act | membrane potential dye fluorescence (FDSS); measured after EC20 choline addition | ratio readout change at 10 µM, hits read low | 62% of 2,500 active | AID 623908;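 active = duplicate-averaged ratio beyond 3 SD from buffer wells, up or down, though filed actives are nearly all decreases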
The depositor's hits bear a star; i = inactive; / = no result given.

SMILES	CHT allo act	CHT block	ANO1 block	ANO1 activ	CHT activ conf	HEK293 MP dye
CCCC[C@@H]1CNC(=O)C(=O)N1CCCc1cc(OC)c(OC)c(OC)c1	i	i	i	i	/	/
Cn1c(-c2ccccn2)[n+](C)c2ccccc21	i	i	i	i	44.0*	-36.9*
Cn1c(CSc2ccccc2)c(C#N)c2ccccc21	i	i	i	i	/	/
Cc1cc(C)nc(/N=C(\N)N2CCc3ccccc32)n1	i	i	i	i	/	/
COc1ccc(Cc2nnc(SC(C)C(=O)Nc3ccc(C(N)=O)cc3)o2)cc1 (stereo unspecified)	i	i	i	i	/	/
COc1ccccc1C(=O)N1C(CC(=O)Nc2cc(Cl)ccc2C)C(=O)NC2CCCCC21 (stereo unspecified)	i	i	i	i	24.5*	i
CC(C)CN(C(=O)CCNC(=O)c1ccc(Cl)cc1)c1c(N)n(CC(C)C)c(=O)[nH]c1=O	/	/	/	i	/	/
O=C(Nc1ccc(OCc2ccccc2Cl)cc1)c1cccnc1	i	i	i	i	/	/
O=C(Nn1c(-c2ccncc2)nc2ccccc2c1=O)c1ccc(Br)cc1	i	i	i	i	/	/
COC(=O)C(CC(=O)O)NCc1ccco1 (stereo unspecified)	i	i	i	i	/	/
CCOc1ccc(S(=O)(=O)N2CC(=O)Nc3ccccc32)cc1	i	i	i	i	/	/
Cn1c(=O)c(=O)n(C)c2cc(N3CCCC3)c(NS(=O)(=O)c3ccc(Cl)cc3)cc21	6.62*	i	i	i	55.3*	-55*
CCOC(=O)c1c[nH]c2nc(C)ccc2c1=O	10.2*	i	i	i	62.7*	-62.5*
CCOc1ccc(N(C(C)C(=O)N/N=C(\C)c2cccc(NC(=O)c3ccccc3)c2)S(C)(=O)=O)cc1 (stereo unspecified)	i	i	i	i	/	/
COc1ccccc1N(CC(=O)NCCSCc1ccccc1)S(C)(=O)=O	i	i	i	i	/	/
CCC(NC(=O)/C(=C\c1ccc2c(c1)OCO2)NC(C)=O)C(=O)O (stereo unspecified)	i	i	i	i	/	/
Cn1nnc2c[n+](CC(=O)c3ccc(Cl)cc3)cc(Br)c21	i	i	i	i	59.1*	-88.5*
O=[N+]([O-])c1cccc(/C=N/Nc2nccnc2Cl)c1	6.24*	i	i	i	40.7*	-37.2*
Cc1sc2nc(CN3CCCC3)nc(Cl)c2c1C	i	i	i	i	52.1*	i
CN(C)CCNc1nc(-c2ccco2)c2c(c1C#N)CC(C)(C)OC2	10.6*	i	i	i	64.8*	-91.5*
CCCCCCCCCn1c2c(c(=N)c3c1CCC3)CCC2	10.9*	i	100*	i	81.8*	-61.3*
COc1ccc(N2CCN(C(=O)[C@@H]3CCCN3C3=NS(=O)(=O)c4ccccc43)CC2)cc1	/	/	/	i	/	/
Cc1ccc2c(c1)c(C1=NC(=S)NC1=O)c(O)n2C	i	i	i	i	/	/
COc1ccc(OCCN2CCN(C(=O)c3ccc(OC(F)F)c(OC)c3)CC2)cc1	i	i	i	i	/	/
Cc1ccc(S(=O)(=O)N2CCC(=O)N(C(COCc3ccc(Cl)c(Cl)c3)Cc3ccccc3)CC2)cc1 (stereo unspecified)	i	i	i	/	/	/
SMILES	CHT allo act	CHT block	ANO1 block	ANO1 activ	CHT activ conf	HEK293 MP dye
CCOC(=O)c1nnn2c1nc(N1CCN(C)CC1)c1ccccc12	8.61*	i	i	i	58.1*	-67.4*
COCCCNC(=O)/C(C#N)=C/c1c(N2CCN(C)CC2)nc2ccccn2c1=O	i	i	i	i	47.5*	-41.6*
COCCN(C(=S)Nc1ccc(OC)cc1)C(C)c1cccs1 (stereo unspecified)	8.13*	i	i	i	5.8	i
Cc1cc(C)n(-c2nc(SCCN(C)C)c3c4c(sc3n2)COC(C)(C)C4)n1	i	i	i	i	40.8*	-45*
Cc1cc(NC(=O)CSc2ccc3nnc(-c4ccccn4)n3n2)no1	8.08*	i	i	i	46.8*	-43.3*
CSCCC(NS(=O)(=O)c1ccccc1)C(=O)OC(C)C(=O)Nc1ccc(Cl)cn1 (stereo unspecified)	/	/	/	i	/	/
Cc1nc(Nc2ccc3c(c2)OCCO3)c2oc3ccccc3c2n1	i	i	i	i	/	/
O=c1c2ccccc2nc(SCCN2CCCCC2)n1CCc1ccccc1	7.85*	i	i	i	4.2	-26.7*
Cc1cc(Nc2ncc(Cl)cc2Cl)n(-c2ccccc2C)n1	8.82*	i	i	i	42.1*	i
CN1C2=NCCN2C(=O)c2ccccc21	9.37*	i	i	i	28.5*	-51.8*
Cc1ccc2c(CN3CCOCC3)cc(=O)oc2c1C	i	i	i	i	/	/
CN(C)CCCN(C(=O)c1ccc(S(=O)(=O)N(C)Cc2ccccc2)cc1)c1nc2c(F)cccc2s1	i	i	i	i	/	/
CCn1cc(C(=O)NCCCN(C)C)c(=O)c2cc(F)c(N3CCN(C)CC3)cc21	i	i	i	i	29.7*	i
CCCC(c1nnnn1CCC(C)C)N1CCC(C(N)=O)CC1 (stereo unspecified)	i	i	i	/	/	/
COc1cccc(C(=O)NCC(c2cccs2)N2CCc3ccccc32)c1 (stereo unspecified)	6.36*	i	i	i	25.0*	i
COC1OC2COC(c3ccccc3)OC2C(OC(C)=O)C1OC(C)=O (stereo unspecified)	/	/	/	i	/	/
Cn1c(C(=O)NCCN2CCCCCC2)cc2c(=O)n(C)c3ccccc3c21	i	i	i	i	25.3*	-27.4*
Oc1ccccc1N=N/C(=N/Nc1ccccc1O)c1ccccc1	i	i	i	i	/	/
CN(C)C1=NC[C@H](Cc2ccccc2)N1CCC1CCCC1	i	i	i	i	27.0*	i
COCCn1nnnc1C(c1ccccn1)N1CCN(c2cc(Cl)ccc2C)CC1 (stereo unspecified)	7.9*	i	i	i	15.1*	i
CCOC(=O)c1c(C)n(-c2ccc(OC)cc2)c2ccc(O)c(CN(C)C)c12	6.53*	i	i	i	9.0	-25.7*
CCCN1Cc2cccc(C(=O)NCCc3ccccc3)c2C1=O	i	i	i	i	/	/
Cc1ccnc(N/N=C/c2ccccc2)n1	i	i	i	i	/	/
COc1cc(Cn2ccnc2)c(OC)cc1Cn1ccnc1	13.4*	i	i	i	81.0*	-82.7*
O=C(c1nn(Cc2ccccc2)c(=O)c2ccccc12)N1CCc2ccccc2C1	8.39*	i	i	i	28.3*	i
COc1cccc(CNC(=O)N2CCN(c3ccccc3)CC2)c1	i	i	i	i	/	/
